Results: the supplement of paper PMC12067926

Experiments:
Test in all cases: relative growth (AUC of 72 h growth curve relative to DMSO control, dAUC) (ratio); higher = more growth (less inhibition), active = hit call of the paper
Settings in all cases: 20 µM;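 active = growth AUC significantly below the DMSO wells by Dunnett test; inactive = the rest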
[1] = system: Aeromonas 1 (Aeromonas sp. AE235)
In short: (§1)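 Cultures grown to carrying capacity in Luria–Bertani medium, drawn from Icelandic stream sediment and Silwood Park soil isolates and whole sediment communities, were diluted 1:100 into 96-well plates with each chemical at 20 µM (1% DMSO) and read at A600 hourly for 72 h. The spline-integrated area under the growth curve, divided by the mean of the DMSO controls, is reported as relative growth (dAUC). Values are means of three biological replicates.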

[2] = system: Aeromonas 2 (Aeromonas sobria)
In short: as §1

[3] = system: Aeromonas 3 (Aeromonas popoffii)
In short: as §1

[4] = system: Argrobacterium 1 (Agrobacterium sp.)
In short: as §1

[5] = system: Arthrobacter 1 (Arthrobacter humicola)
In short: as §1

[6] = system: Arthrobacter 2 (Arthrobacter humicola)
In short: as §1

[7] = system: Arthrobacter 3 (Arthrobacter sp.)
In short: as §1

Community 10 = system: Community 10
In short: as §1

Community 4 = system: Community 4
In short: as §1

Community 6 = system: Community 6
In short: as §1

Community 7 = system: Community 7
In short: as §1

Community 8 = system: Community 8
In short: as §1

Community 9 = system: Community 9
In short: as §1

[8] = system: Flavobacterium 1 (Flavobacterium glaciei)
In short: as §1

[9] = system: Flavobacterium 2 (Flavobacterium succinicans)
In short: as §1

[10] = system: Hymenobacter 1 (Hymenobacter glaciei)
In short: as §1

[11] = system: Microbacterium 1 (Microbacterium arborescens)
In short: as §1

[12] = system: Neobacillus 1 (Neobacillus soli)
In short: as §1

[13] = system: Oryzobacter 1 (Oryzobacter terrae)
In short: as §1

[14] = system: Paenibacillus 1 (Paenibacillus castaneae)
In short: as §1

Measured: relative growth

CNC(=O)/C=C(\C)OP(=O)(OC)OC
inactive: [1] 0.951 | [2] 0.972 | [3] 0.995 | [4] 0.984 | [5] 0.943 | [6] 0.906 | [7] 0.94 | Community 10 0.927 | Community 4 0.942 | Community 6 0.973 | Community 7 1.14 | Community 8 0.954 | Community 9 0.956 | [8] 0.897 | [9] 0.954 | [10] 0.933 | [11] 0.986 | [12] 0.937 | [13] 1.11 | [14] 0.944

CN/C(=N\[N+](=O)[O-])NCc1cnc(Cl)s1
inactive: [1] 1 | [2] 0.976 | [3] 0.985 | [4] 0.98 | [5] 0.983 | [6] 0.841 | [7] 0.873 | Community 10 0.931 | Community 4 0.981 | Community 6 0.914 | Community 7 1.06 | Community 8 1 | Community 9 0.871 | [8] 0.869 | [9] 0.939 | [10] 0.958 | [11] 0.983 | [12] 0.85 | [13] 1.05 | [14] 0.961

CC(C)CC(C)c1sccc1NC(=O)c1cn(C)nc1C(F)(F)F (stereo not given)
1.2: [13]
inactive: [1] 0.935 | [2] 0.946 | [3] 0.994 | [4] 0.855 | [5] 0.87 | [6] 0.885 | [7] 0.936 | Community 10 0.715 | Community 4 0.78 | Community 6 0.806 | Community 7 1.06 | Community 8 1.01 | Community 9 0.916 | [8] 1.02 | [9] 0.921 | [10] 0.945 | [11] 0.937 | [12] 0.924 | [14] 0.906

CC1(C)[C@H](C(=O)O[C@H](C#N)c2cccc(Oc3ccccc3)c2)[C@@H]1C=C(Br)Br
inactive: [1] 1.05 | [2] 1.04 | [3] 1.09 | [4] 1.09 | [5] 1.16 | [6] 0.949 | [7] 0.946 | Community 10 0.964 | Community 4 1.01 | Community 6 1.06 | Community 7 1.07 | Community 8 1.06 | Community 9 1.05 | [8] 1.08 | [9] 1.02 | [10] 1.06 | [11] 1.03 | [12] 1.1 | [13] 1.08 | [14] 0.958

COP(=S)(OC)Oc1nc(Cl)c(Cl)cc1Cl
active: [6] 0.312 | [7] 0.646 | [8] 0.348
inactive: [1] 1.04 | [2] 1.02 | [3] 1.01 | [4] 1.05 | [5] 0.769 | Community 10 0.856 | Community 4 0.867 | Community 6 0.987 | Community 7 1.04 | Community 8 1.06 | Community 9 1.03 | [9] 0.97 | [10] 0.99 | [11] 1.04 | [12] 1.01 | [13] 1.05 | [14] 0.874

CCc1nn(C)c(C(=O)NCc2ccc(Oc3ccc(C)cc3)cc2)c1Cl
inactive: [1] 1.03 | [2] 1.06 | [3] 1.05 | [4] 1.02 | [5] 1.04 | [6] 0.892 | [7] 1.02 | Community 10 0.804 | Community 4 0.865 | Community 6 0.897 | Community 7 1.02 | Community 8 1.03 | Community 9 0.885 | [8] 1 | [9] 1.04 | [10] 0.992 | [11] 1.02 | [12] 1.05 | [13] 0.988 | [14] 1

N#Cc1c[nH]cc1-c1cccc2c1OC(F)(F)O2
inactive: [1] 0.982 | [2] 0.92 | [3] 0.986 | [4] 0.99 | [5] 0.868 | [6] 0.824 | [7] 0.882 | Community 10 0.855 | Community 4 0.977 | Community 6 0.93 | Community 7 1.12 | Community 8 1.02 | Community 9 0.914 | [8] 0.83 | [9] 0.856 | [10] 0.958 | [11] 1.01 | [12] 0.915 | [13] 1.14 | [14] 0.904

O=C(O)c1nc(Cl)ccc1Cl
inactive: [1] 0.95 | [2] 0.943 | [3] 0.997 | [4] 0.946 | [5] 1.03 | [6] 0.895 | [7] 0.963 | Community 10 0.892 | Community 4 0.903 | Community 6 0.972 | Community 7 1.17 | Community 8 0.994 | Community 9 0.937 | [8] 1.04 | [9] 0.962 | [10] 0.835 | [11] 0.977 | [12] 0.968 | [13] 0.889 | [14] 0.973

CC1(C)CON(Cc2ccccc2Cl)C1=O
inactive: [1] 0.978 | [2] 0.966 | [3] 1.01 | [4] 1 | [5] 0.963 | [6] 0.879 | [7] 1.08 | Community 10 0.791 | Community 4 0.973 | Community 6 0.946 | Community 7 1.08 | Community 8 1.04 | Community 9 1.02 | [8] 1.02 | [9] 0.941 | [10] 0.974 | [11] 1 | [12] 0.965 | [13] 1.13 | [14] 0.973

CC1(C(=O)Nc2ccc(O)c(Cl)c2Cl)CCCCC1
active: [10] 0.654
inactive: [1] 0.972 | [2] 0.983 | [3] 0.993 | [4] 0.983 | [5] 0.846 | [6] 1.02 | [7] 0.984 | Community 10 0.827 | Community 4 0.977 | Community 6 0.984 | Community 7 1 | Community 8 0.942 | Community 9 1.1 | [8] 0.982 | [9] 0.979 | [11] 0.995 | [12] 0.99 | [13] 1.04 | [14] 0.954

CCOCN(C(=O)CCl)c1c(C)cccc1CC
active: [12] 0.667
inactive: [1] 0.953 | [2] 0.938 | [3] 0.964 | [4] 1.02 | [5] 0.999 | [6] 0.858 | [7] 1.02 | Community 10 0.858 | Community 4 0.952 | Community 6 0.921 | Community 7 0.976 | Community 8 1.02 | Community 9 1.06 | [8] 1.05 | [9] 0.946 | [10] 0.969 | [11] 1.06 | [13] 1.04 | [14] 0.928

CC(C)OC(=O)Nc1cccc(Cl)c1
inactive: [1] 0.932 | [2] 0.969 | [3] 1.05 | [4] 0.93 | [5] 0.95 | [6] 1 | [7] 0.964 | Community 10 1.17 | Community 4 1.11 | Community 6 1.13 | Community 7 1.07 | Community 8 1.01 | Community 9 1.09 | [8] 0.971 | [9] 1.03 | [10] 1.09 | [11] 1.04 | [12] 1.09 | [13] 0.999 | [14] 1.12

CCCCN(CCCC)SN(C)C(=O)Oc1cccc2c1OC(C)(C)C2
inactive: [1] 1.06 | [2] 1.03 | [3] 1.05 | [4] 1.07 | [5] 1.23 | [6] 0.838 | [7] 0.966 | Community 10 0.824 | Community 4 0.917 | Community 6 0.92 | Community 7 1.13 | Community 8 1.01 | Community 9 0.884 | [8] 0.925 | [9] 0.985 | [10] 1.13 | [11] 1.01 | [12] 0.952 | [13] 1.2 | [14] 1.12

N#Cc1c(Cl)c(Cl)c(Cl)c(C#N)c1Cl
inactive: [1] 1.04 | [2] 0.898 | [3] 1.01 | [4] 0.958 | Community 10 0.896 | Community 4 1.08 | Community 6 0.965 | Community 7 0.891 | Community 8 1.02 | Community 9 0.784 | [11] 1.06 | [12] 0.966
active: [5] 0.567 | [6] 0.136 | [7] 0.599 | [8] 0.681 | [9] 0.543 | [10] 0.352 | [13] 0.632 | [14] 0.0717

C[N+]1(C)CCCCC1
inactive: [1] 1.03 | [2] 1.01 | [3] 1.02 | [4] 0.994 | [5] 1.08 | [6] 0.96 | [7] 1.04 | Community 10 1.01 | Community 4 1.09 | Community 6 1.07 | Community 7 0.992 | Community 8 0.99 | Community 9 1.06 | [8] 1.03 | [9] 1.03 | [10] 1.08 | [11] 0.951 | [12] 1 | [13] 1.06 | [14] 1

O=C1C2CC=CCC2C(=O)N1SC(Cl)(Cl)Cl (stereo not given)
active: [4] 0.74 | Community 6 0.614 | Community 9 0.473
inactive: [1] 0.905 | [2] 1.01 | [3] 0.983 | [5] 0.95 | [6] 0.769 | [7] 0.919 | Community 10 0.58 | Community 4 0.671 | Community 7 0.95 | Community 8 0.794 | [8] 0.948 | [9] 0.9 | [10] 0.968 | [11] 1 | [12] 0.917 | [13] 0.991 | [14] 1.06

COC(=O)NC(=S)Nc1ccccc1NC(=S)NC(=O)OC
inactive: [1] 0.978 | [2] 0.978 | [3] 0.998 | [4] 1.02 | [5] 0.923 | [6] 0.973 | [7] 1.07 | Community 10 0.99 | Community 4 0.943 | Community 6 0.97 | Community 7 1.03 | Community 8 0.993 | Community 9 1.05 | [8] 1.08 | [9] 0.993 | [10] 0.952 | [11] 1 | [12] 1.01 | [13] 0.947 | [14] 0.934
